This is one part of a sample in which hits are shown more often than they occur.
NOMO-1 viab – STK33 inhibitor candidate reducing NOMO-1 cell viability; NOMO-1 AML viability, CellTiter-Glo luminescence, 72 h; inhibition, % (test concentration not listed); 7.5% of 37,000 active; AID 2330; in the data active = inhibition above about 80%; inconclusive = no clear call, values can overlap the other calls
STK33 inh – inhibitors of human STK33 kinase; 0.44% of 27,000 active; ADP-Glo luminescence, MBP substrate; inhibition, % at 12.5 µM; in the data active = inhibition above about 20%; inconclusive = no clear call, values can overlap the other calls
ID4 binder – ID4 (human) binding; P47928; calls only; 1.2% of 31,000 active; small molecule microarray, Flag-ID4 binding, fluorescence F/B; AID 624137; call rule not given here;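 note: a binder raises fluorescence above local background on the spot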
Target sequence (P47928 whole entry, looked up): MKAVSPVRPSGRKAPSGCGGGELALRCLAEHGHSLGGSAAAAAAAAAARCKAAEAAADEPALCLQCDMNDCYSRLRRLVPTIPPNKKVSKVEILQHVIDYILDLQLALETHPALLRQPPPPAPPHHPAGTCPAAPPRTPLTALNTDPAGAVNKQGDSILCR
p53 PUMA act – re-activators of the mutant p53 pathway | activation, % at 9.98 µM | SW480 PUMA-promoter luciferase, p53 mutant reactivation | 1.5% of 28,000 active; in the data active = activation above about 52%; inconclusive = no clear call, values can overlap the other calls
Numbers without * were called inactive; i = inactive; ? = inconclusive; . = not tested or not shown; + = active, no number.

SMILES	NOMO-1 viab	STK33 inh	ID4 binder	p53 PUMA act
C[C@@H]1CN([C@@H](C)CO)C(=O)Cc2cc(NC(=O)CCCCCC(=O)Nc3ccccc3N)ccc2O[C@@H]1CN(C)Cc1ccc(Oc2ccccc2)cc1	140*	.	.	.
C[C@H]1CN([C@@H](C)CO)C(=O)c2cccc(N(C)C)c2O[C@H]1CN(C)Cc1ccc(C(F)(F)F)cc1	27	.	i	-2
COc1ccc(CN(C)C[C@@H]2Oc3ccc(NC(=O)CCN4CCOCC4)cc3C(=O)N([C@H](C)CO)C[C@H]2C)cc1	-10	.	i	11
C[C@H]1CN([C@@H](C)CO)C(=O)c2cccc(NC(=O)Nc3ccc(C(F)(F)F)cc3)c2O[C@H]1CN(C)Cc1ccc(C(=O)O)cc1	7	.	i	4
Cc1cc([N+](=O)[O-])ccc1NC(=O)CSc1nnc(-c2cc3ccccc3o2)n1C	23	-3	i	-11
COc1ccc(CC(=O)Nc2cccc(C(=O)Nc3ccccc3C(=O)O)c2)cc1OC	-18	2	i	-3
COc1ccc(S(=O)(=O)Nc2ccc3c(c2)C(=O)N([C@H](C)CO)C[C@@H](C)[C@@H](CN(C)Cc2ccc(Cl)c(Cl)c2)O3)cc1	116*	.	.	.
OC[C@H]1O[C@@H](n2cnc3c(NCc4ccco4)ncnc32)[C@H](O)[C@@H]1O	108*	-1	.	.
O=C(CSc1nc(-c2ccccc2)cc(=O)[nH]1)NCC1CCCO1 (stereo unspecified)	16	0	+	4
C[C@H]1CN([C@@H](C)CO)C(=O)c2cc(NS(=O)(=O)c3ccc(F)cc3)ccc2O[C@H]1CN(C)Cc1ccc(-c2ccccc2)cc1	45	2	.	5
C[C@@H]1CCCCO[C@@H](CN(C)Cc2ccc(C(F)(F)F)cc2)[C@@H](C)CN([C@H](C)CO)C(=O)c2cc(NC(=O)C3CCCCC3)ccc2O1	108*	1	.	.
C[C@@H]1CN([C@@H](C)CO)C(=O)c2cccc(NC(=O)C3CCCCC3)c2O[C@@H]1CN(C)Cc1ccc(C(=O)Nc2ccccc2N)cc1	127*	.	.	.
Cc1ccc([N+](=O)[O-])c(OCCCSc2ncccn2)c1	23	0	i	67*
CC(=O)Oc1ccc2occ(C(=O)CCN(C)C)c2c1	140*	.	.	.
NNC(=O)Cn1c2ccccc2c2ccccc21	100*	.	.	.
O=C(C[C@H]1C[C@H]2c3cc(NC(=O)Nc4ccccc4)ccc3O[C@H]2[C@@H](CO)O1)NCc1cccnc1	.	.	i	-1
CCCC(=O)Nc1ccc2c(c1)OC[C@@H](C)N(CCc1ccccc1)C[C@@H](C)[C@H](OC)CN(C)C2=O	.	.	i	.
Cc1ccc(C(C)C)c(OCC(=O)Nc2ccc(C)cc2[N+](=O)[O-])c1	31	-2	i	-10
CCC(=O)c1ccc2c(c1)N(CC(C)N(C)C)c1ccccc1S2 (stereo unspecified)	84*	-1	.	.
Clc1ccc(-c2csc3ncnc(SCc4ccco4)c23)cc1	34	3	i	11
Cc1noc(C)c1NC(=O)Nc1ccc2c(c1)C(=O)N([C@H](C)CO)C[C@H](C)[C@@H](CN(C)Cc1ccc(C(=O)O)cc1)O2	9	.	.	.
Cc1cc2c(C(C)C)c(O)c(O)c(C=O)c2c(O)c1-c1c(C)cc2c(C(C)C)c(O)c(O)c(C=O)c2c1O	111*	-4	.	.
Cc1noc(C)c1NC(=O)N(C)C[C@@H]1Oc2c(NC(=O)c3ccncc3)cccc2C(=O)N([C@@H](C)CO)C[C@H]1C	13	.	i	6
O=C(CCCN1C(=O)c2ccccc2C1=O)Nc1ccc(Cl)c(Cl)c1	-4	-2	i	19
C[C@@H]1CN([C@@H](C)CO)C(=O)c2c(c3ccccc3n2C)-c2ccccc2CO[C@H]1CN(C)C	.	.	i	.
SMILES	NOMO-1 viab	STK33 inh	ID4 binder	p53 PUMA act
C[C@@H]1CN([C@H](C)CO)C(=O)c2cc(NS(=O)(=O)c3ccc(F)cc3)ccc2O[C@@H]1CN(C)Cc1ccc(-c2ccccc2)cc1	118*	.	.	-7
C[C@@H]1CN([C@H](C)CO)C(=O)c2cccc(NC(=O)Nc3ccc(C(F)(F)F)cc3)c2O[C@H]1CN(C)Cc1ccccc1	101*	.	.	.
CC(CNC(=O)c1ccco1)NC(=O)c1ccco1 (stereo unspecified)	9	-3	+	-2
CNC[C@@H]1Oc2ncc(-c3ccc(OC)cc3)cc2C(=O)N([C@H](C)CO)C[C@H]1C	.	.	+	23
C[C@H](CO)N1C[C@H](C)[C@@H](CN(C)Cc2ccc(-c3ccccc3)cc2)Oc2c(NC(=O)Nc3ccccc3)cccc2C1=O	39	.	.	.
O=C(O)CCCCCCC(=O)Nc1ccc(C2OC(CSCCO)CC(c3ccccc3)O2)cc1 (stereo unspecified)	.	.	+	.
C[C@H]1CN([C@@H](C)CO)C(=O)c2cccc(NC(=O)Nc3ccc(C(F)(F)F)cc3)c2O[C@H]1CN(C)S(=O)(=O)c1cn(C)cn1	40	.	i	19
O=C(CSc1nc(-c2ccccc2)cc(=O)[nH]1)Nc1ccccc1	20	-2	i	-9
Cn1c(SCC(=O)N2c3ccccc3CCc3ccccc32)nnc1-c1ccc(Cl)cc1Cl	27	-1	i	14
O=C(CSc1nnc(-c2cccnc2)n1-c1ccccc1)N1CCc2ccccc21	19	5	i	-10
C[C@H]1CN([C@@H](C)CO)C(=O)c2cc(NC(=O)Nc3cccc4ccccc34)ccc2O[C@@H]1CN(C)S(=O)(=O)c1ccc(F)cc1	4	2	.	.
O=C(NC(Cc1ccc(F)cc1)C(=O)O)c1ccccc1 (stereo unspecified)	25	-7	i	-8
COc1ccc(NC(=O)N(C)C[C@@H]2Oc3ncc(/C=C/c4ccccc4)cc3C(=O)N([C@H](C)CO)C[C@@H]2C)cc1	.	1	.	.
Nc1nnc(SCC(=O)c2ccc3ccccc3c2)s1	-9	-2	i	95*
COc1ccc(S(=O)(=O)Nc2ccc3c(c2)C(=O)N([C@H](C)CO)C[C@@H](C)[C@@H](CN(C)Cc2ccc(Oc4ccccc4)cc2)O3)cc1	111*	.	.	.
C[C@@H]1CN([C@@H](C)CO)C(=O)Cc2cc(NC(=O)Nc3ccc(C(F)(F)F)cc3)ccc2O[C@@H]1CN(C)S(=O)(=O)c1cccs1	111*	1	.	.
C[C@H](CO)N1C[C@H](C)[C@H](CN(C)C)Oc2ccc(NC(=O)Nc3cccc4ccccc34)cc2CC1=O	-2	0	.	.
COc1ccc([Si](C)(C)[C@H]2[C@H](CCO)O[C@@]3(C(=O)N(Cc4cccc(NC(C)=O)c4)c4ccccc43)[C@@H]2C)cc1	.	38*	i	.
CC(C)NC(=O)Nc1ccc2c(c1)C(=O)N([C@@H](C)CO)C[C@H](C)[C@H](CN(C)Cc1ccc(C(=O)O)cc1)OCCCC[C@@H](C)O2	.	.	i	8
C[C@@H]1CN([C@@H](C)CO)C(=O)c2cccc(NC(=O)Nc3ccc(F)cc3)c2O[C@@H]1CN(C)Cc1ccc(-c2ccccc2)cc1	99*	.	.	.
C[C@@H]1CN([C@@H](C)CO)C(=O)Cc2cc(NC(=O)Nc3ccc(F)cc3)ccc2O[C@@H]1CN(C)Cc1ccc(Cl)c(Cl)c1	103*	1	.	.
C[C@@H]1CN([C@@H](C)CO)C(=O)c2cccc(NC(=O)Nc3ccc(C(F)(F)F)cc3)c2O[C@H]1CN(C)Cc1ccc(C(F)(F)F)cc1	116*	.	.	.
Cc1noc(C)c1NC(=O)Nc1ccc2c(c1)C(=O)N([C@H](C)CO)C[C@H](C)[C@H](CN(C)Cc1ccc(C(=O)O)cc1)O2	23	.	.	.
